# Values without a mark were called inactive. The source made the active and inactive calls. Calls follow the shape of the full dose curve. Numbered stars: 1 amine (or outer) side, 2 acyl side, 3 side chain; on linkers, the order of the positions; unused ones are H or OH. Bridge positions count the residues as written; N and C are the ends. Square brackets hold non-standard residues; d marks the D form. Peptide text beside a SMILES is read from it. I, II: the chains in the order shown. Actinocin(9to1) = Cc1c2oc3c(C)ccc(C(=O)[*:1])c3nc-2c(C(=O)[*:2])c(N)c1=O; NMeV = CN[CH](C(=O)O)C(C)C; Sar = CNCC(=O)O
# Experiment: qHTS profiling of Chloroquine Analogs as inhibitors of Plasmodium falciparum (DD2) proliferation
# Conditions: Potency: Plasmodium falciparum Dd2 proliferation inhibition; series mostly up to 28.7 µM; activity change, negative = inhibition: at the top concentration
# Description: Plasmodium falciparum is a virulent malarial parasite that kills 1-2 million people worldwide each year. Transmitted by mosquitoes, the sporozoite form of the parasite enters the blood stream to infect hepatocytes, where they become merozoites that infect red blood cells (erythrocytes). Within erythrocytes, merozoites begin a […] cycle of growth and division, after which the parasite is released to infect new red blood cells. Gametocytes, which form within erythrocytes as well, circulate in the bloodstream and are ingested by the mosquito, thereby completing the life cycle. To profile malarial isolates for differential chemical responses and to identify inhibitors of malarial growth, an assay that measures P. falciparum growth and replication within erythrocytes was employed. This assay uses a DNA binding fluorescent dye (SYBR Green) to detect parasite DNA following cell lysis. Because mature erythrocytes lack DNA, only Plasmodium-derived DNA is detected.
# The SYBR Green viability assay was adapted from a method described previously (Plouffe et al., 2008). For screening 3 ul culture medium was dispensed into 1536 well black clear bottom plates (Aurora Biotechnologies) using a Multidrop Combi (Thermo Fisher Scientific Inc.), 23 nL compounds in DMSO were added by a pin tool (Kalypsys), and 5 ul of erythrocytes infected with P. falciparum (0.3% parasitemia, 2.5% hematocrit final concentration) were added. The plates were incubated at 37 C in a humidified incubator in 5% CO2 for 72 h, and 2 ul lysis buffer (20 mM Tris HCl, 10 mM EDTA, 0.16% saponin, 1.6% triton X, 10X SYBR Green I supplied as 10,000X […] by Invitrogen) was added to each well. The plates were mixed for 25 sec with gentle shaking and incubated overnight at room temperature in the dark. The following morning, fluorescence intensity at 485(14) nm excitation and 535(25) nm emission wavelengths was measured on an EnVision (Perkin Elmer) plate reader. Plate reads were normalized relative to the control inhibitor (0.29 uM artemisinin) and vehicle (DMSO) wells present on each plate and then corrected by an algorithm using vehicle-only control plates at the beginning and end of the compound plate stack.
Structure (SMILES),"activity change, negative = inhibition",Potency
CC(C)N=C(N)N=C(N)Nc1ccc(Cl)cc1,190%,
Cc1cccc(C)c1OCC(=O)N[C@@H](Cc1ccccc1)[C@@H](O)C[C@H](Cc1ccccc1)NC(=O)[C@H](C(C)C)N1CCCNC1=O,-98.3%,
CN(C)CCOC(c1ccccc1)c1ccccc1,,1500 nM (active)
COc1cc2c(Nc3ccc(NC(=O)c4ccccc4)cc3)ncnc2cc1OCCCN1CCOCC1,,749 nM (active)
O=C(C[C@@H]1NCCC[C@@H]1O)Cn1cnc2ccccc2c1=O,-101%,
C[C@@H]1CC[C@H]2[C@@H](C)C(=O)O[C@@H]3OC4(C)CC[C@@H]1C32OO4 (stereo not given in full),171% [at 57.5 µM],
COc1cc(C=CC(=O)CC(=O)C=Cc2ccc(O)c(OC)c2)ccc1O,,5300 nM (active)
CCCC[C@@H]1C[C@@H](C(=O)NC([C@H](C)Cl)[C@H]2O[C@H](S)[C@H](O)[C@@H](O)[C@@H]2O)N(C)C1 (stereo not given in full),-73.3%,
O[C@H](c1cc(C(F)(F)F)nc2c(C(F)(F)F)cccc12)[C@H]1CCCCN1,192% [at 14.2 µM],
CCCC(=O)O[C@]1(C(=O)CCl)[C@H](C)C[C@@H]2[C@H]3CCC4=CC(=O)C=C[C@]4(C)[C@@]3(F)C(=O)C[C@@]21C,173%,
CCN(CC)CCCC(C)Nc1ccnc2cc(Cl)ccc12 (stereo not given),193%,
COCC(=O)O[C@]1(CCN(C)CCCc2nc3ccccc3[nH]2)CCc2cc(F)ccc2[C@@H]1C(C)C,-101%,
CN1CC[C@H](CN2c3ccccc3Sc3ccccc32)C1,-70.9%,
"Cc1c2oc3c(C)ccc(C(=O)NC4C(=O)NC(C(C)C)C(=O)N5CCCC5C(=O)N(C)CC(=O)N(C)C(C(C)C)C(=O)OC4C)c3nc-2c(C(=O)NC2C(=O)NC(C(C)C)C(=O)N3CCCC3C(=O)N(C)CC(=O)N(C)C(C(C)C)C(=O)OC2C)c(N)c1=O (stereo not given) (I: TVP[Sar][NMeV] / II: TVP[Sar][NMeV]; ester I:1-I:C, II:1-II:C; linker I:N-II:N via Actinocin(9to1); configuration not given here)",,2.4 nM (active)
CCc1nc(N)nc(N)c1-c1ccc(Cl)cc1,-2.13%,
C[C@H]1[C@@H](CCC(=O)Nc2ccc(F)cc2)O[C@@H]2O[C@]3(C)CC[C@@H]4[C@H](C)CC[C@@H]1[C@@]24OO3,203%,
C[C@@H]1CCC2[C@@H](C)[C@@H](O)O[C@@H]3O[C@@]4(C)CC[C@@H]1[C@@]23OO4 (stereo not given in full),-102%,
C[N+]1(C)CCC(=C(c2ccccc2)c2ccccc2)CC1,-90.3% [at 14.2 µM],
Oc1cc(Cl)ccc1Oc1ccc(Cl)cc1Cl,,3350 nM (active)
CC[C@@H](C)[C@H]1O[C@]2(CC[C@H]1C)C[C@@H]1C[C@@H](CC=C(C)[C@@H](O[C@H]3C[C@H](OC)[C@@H](O[C@H]4C[C@H](OC)[C@@H](O)[C@H](C)O4)[C@H](C)O3)[C@@H](C)C=CC=C3CO[C@@H]4[C@H](O)C(C)=C[C@@H](C(=O)O1)[C@]34O)O2,-103%,

Structure (SMILES),"activity change, negative = inhibition",Potency
O=C(O)c1cn(C2CC2)c2cc(N3CCNCC3)c(F)cc2c1=O,-13.3%,
C[C@H]1c2cccc(O)c2C(O)=C2C(=O)[C@]3(O)C(O)=C(C(N)=O)C(=O)[C@@H](N(C)C)[C@@H]3[C@@H](O)[C@@H]21,-96.4%,
CCCCN(CCCC)CCC(O)c1cc2c(Cl)cc(Cl)cc2c2cc(C(F)(F)F)ccc12 (stereo not given),210% [at 14.2 µM],
C[C@@H]1[C@@H](CC(C[C@H]2O[C@@H]3O[C@]4(C)CC[C@@H]5[C@H](C)CC[C@@H]([C@H]2C)[C@@]35OO4)C(=O)NCc2ccc(F)cc2)O[C@@H]2O[C@]3(C)CC[C@H]4[C@H](C)CC[C@@H]1[C@@]24OO3 (stereo not given in full),-100%,
CC(C)(C)c1cc(O)c(CN)c(C(C)(C)C)c1,180%,
CC[C@H]1OC(=O)[C@H](C)[C@@H](O[C@H]2C[C@@](C)(OC)[C@@H](O)[C@H](C)O2)[C@H](C)[C@@H](O[C@@H]2O[C@H](C)C[C@H](N(C)C)[C@@H]2O)[C@](C)(O)C[C@@H](C)CN(C)[C@H](C)[C@@H](O)[C@]1(C)O,-94.5%,
C[C@H]1[C@@H](OC(=O)CCC(=O)O)O[C@@H]2OC3(C)CC[C@H]4[C@H](C)CC[C@@H]1[C@@]24OO3,-102%,
CC(=O)O[C@@]12CO[C@@H]1C[C@H](O)[C@@]1(C)C(=O)[C@H](O)C3=C(C)[C@@H](OC(=O)[C@H](O)[C@@H](NC(=O)OC(C)(C)C)c4ccccc4)C[C@@](O)([C@@H](OC(=O)c4ccccc4)[C@H]21)C3(C)C,-97.1%,
C=CC(C)=C[C@@]1(C)SC(=O)C(C)=C1O,0.0824%,
CC(CNC1CCCCC1)OC(=O)c1ccccc1 (stereo not given),-39.4% [at 14.2 µM],
CNC(=O)c1cc(Oc2ccc(NC(=O)Nc3ccc(Cl)c(C(F)(F)F)c3)cc2)ccn1,183%,
CN1CCN(CCCN2c3ccccc3Sc3ccc(S(=O)(=O)N(C)C)cc32)CC1,,1140 nM (active)
C=Cc1c(C)c2cc3nc(cc4[nH]c(cc5nc(cc1[nH]2)C(C)=C5CCC(=O)OC)c(CCC(=O)O)c4C)[C@@]1(C)C3=CC=C(C(=O)OC)[C@H]1C(=O)OC,,359 nM (active)
C#C[C@]1(O)CC[C@@H]2[C@H]3CCC4=CC(=O)CC[C@H]4[C@H]3C(=C)C[C@@]21CC,-96.6%,
CN([C@@H](Cc1ccc(OS(=O)(=O)c2cccc3cnccc23)cc1)C(=O)N1CCN(c2ccccc2)CC1)S(=O)(=O)c1cccc2cnccc12,200%,
C[C@H](N)CN1CCc2ccc(Br)cc21,,1880 nM (active)
C[C@@H]1[C@@H](CC(C[C@H]2O[C@@H]3O[C@]4(C)CC[C@@H]5[C@H](C)CC[C@@H]([C@H]2C)[C@@]35OO4)C[S+](=O)([O-])c2ccc(COC(=O)N(C)C)cc2)O[C@@H]2O[C@]3(C)CC[C@H]4[C@H](C)CC[C@@H]1[C@@]24OO3 (stereo not given in full),-102%,
Cc1nc2c(C#N)cccc2n1-c1ccc(C(=O)NC2CC2)s1,179%,
CCN(CC)CCOc1ccc2c(=O)c3ccc(Cl)cc3n(CCN(CC)CC)c2c1,,1330 nM (active)
C[C@H]1Cc2c([nH]c3cc(Cl)c(F)cc23)[C@@]2(N1)C(=O)Nc1ccc(Cl)cc12,-103%,

# — PubChem BioAssay AID743326 (National Center for Advancing Translational Sciences (NCATS), 2014)
